This is an account of results in PubChem BioAssay.

Records with an inconclusive call do not appear. Active and inactive are the calls of the source.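 Rule for the calls, unless noted: active = efflux inhibition above 0.42, the validation set average plus 4 SD; inconclusive = no clear call, values can overlap the other calls; inactive = the rest.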

Test [1] in a line: yeast TOR pathway RPL19A-GFP modulators, primary screen, cell-based, S. cerevisiae, multiplex flow cytometry (AID 1862; in the data active = percent of DMSO control GFP below about 86%;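 note: lower values mimic rapamycin by blocking the RPL19A rise seen in DMSO cells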). As to conditions: S. cerevisiae RPL19A-GFP strain, flow cytometry fluorescence, 3 h; at 10 µM; stronger effect = lower value.
The nature of test [2]: modulators of MEP2-GFP levels in yeast, primary screen, S. cerevisiae, multiplex flow cytometry (AID 1867;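 active = GFP response, as percent of the DMSO control, above the screen-wide mean plus 3 SD, about 139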;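 note: median GFP channel fluorescence of barcode-gated MEP2-GFP cells measured by flow cytometry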). To be noted: S. cerevisiae MEP2-GFP strain, 3 h, at 10 µM, stronger effect = higher value, 100% means same as DMSO wells. A general note: Flow cytometry measures light scatter and fluorescence of single cells or particles in a stream.
A short description of test [3]: modulators of CIT2-GFP expression in yeast, primary screen, S. cerevisiae, GFP fusion, multiplex flow cytometry (AID 1870;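 active = percent response above a set limit, the screen-wide mean plus 3 SD, cut at about 130% in these data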;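 note: barcoded CIT2-GFP strain pooled with four other GFP strains with rapamycin as positive control; median GFP fluorescence per well over plate mean of DMSO wells so 100% = DMSO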). To be noted: 3 h, at 10 µM, stronger effect = higher value.
A short description of test [4]: modulators of LAP4-GFP expression in yeast, primary screen, S. cerevisiae, multiplex flow cytometry (AID 1873;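 active = GFP signal, as percent of the solvent control, above the screen mean plus 3 SD, about 149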). As to conditions: 3 h, at 10 µM, stronger effect = higher value.
Test [5] in a line: modulators of AGP1-GFP expression in yeast TOR pathway, primary screen, cell-based, multiplex flow cytometry, S. cerevisiae (AID 1887;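 active = GFP signal above the screen-wide mean plus 3 SD, that is over about 124.5% of the solvent control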;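 note: AGP1-GFP fusion strain of S. cerevisiae within a five-strain barcoded multiplex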). As to conditions: 3 h, at 10 µM, stronger effect = higher value.
Test [6] is described as follows: inhibitors of CD8+ T cell-vesicle binding, pilot screen, LFA-1/ICAM-1 modulator project, MLPCN validation set, flow cytometry (AID 2523;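 active = response below a set limit, under 55% cells CD8-positive and vesicle-bound, and CD8 cells' 90th-percentile brightness under 279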;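 for vesicle binding response: mean PE anti-B7-1 fluorescence of CD8+ cells relative to row control; 100% = QL9-loaded vesicles with DMSO vehicle in the same plate row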). To be noted: 2C mouse CD8+ T cells, at 7 µM, stronger effect = lower value; double positive events: measured here: CD8+/vesicle+ event percentage.
Test [7] concerns the target Integrin beta-1 (Homo sapiens) + Integrin alpha-4 (Homo sapiens) (UniProt P13612+P05556). Description: inhibition of HUTS-21 binding to VLA-4, pilot screen, VLA-4 allosteric modulator project, U937 cells, HUTS-21 mAb, flow cytometry, validation set (AID 2674;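 active = inhibition above 50%, about 3 SD of the validation set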;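 note: antibody binding induced by the VLA-4 ligand LDV present at three times its Kd; 0% = LDV ligand with antibody and no compound and 100% = antibody without LDV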). To be noted: HUTS-21 LIBS mAb binding, at 6.7 µM, stronger effect = higher value, binding induced by LDV ligand.
The nature of test [8]: superoxide lowering in aged yeast cells, pilot screen, validation compound set (AID 2706;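 active = superoxide response below 65% of plate, a cut near 3 SD across the whole screen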;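 note: yeast exposed to compound for one week at 30 degrees C before staining; 100% = mean of all compound wells on the same plate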). To be noted: S. cerevisiae aging, superoxide DHE fluorescence; at 10 µM; stronger effect = lower value.
The target of test [9] is Beta-adrenergic receptor kinase 1 (Homo sapiens) (UniProt P25098). Description: GRK2 binders displacing RNA aptamer, biochemical, validation, human GRK2, bead flow cytometry (AID 488806;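 active = aptamer binding inhibition above 30%, about 3 SD of noise from non-fluorescent compounds; inactive = inhibition at or below 30%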). To be noted: bead-bound GRK2, FAM-aptamer displacement, at 10 µM, stronger effect = higher value.
Chain of Beta-adrenergic receptor kinase 1 (Homo sapiens) (P25098 whole entry, looked up): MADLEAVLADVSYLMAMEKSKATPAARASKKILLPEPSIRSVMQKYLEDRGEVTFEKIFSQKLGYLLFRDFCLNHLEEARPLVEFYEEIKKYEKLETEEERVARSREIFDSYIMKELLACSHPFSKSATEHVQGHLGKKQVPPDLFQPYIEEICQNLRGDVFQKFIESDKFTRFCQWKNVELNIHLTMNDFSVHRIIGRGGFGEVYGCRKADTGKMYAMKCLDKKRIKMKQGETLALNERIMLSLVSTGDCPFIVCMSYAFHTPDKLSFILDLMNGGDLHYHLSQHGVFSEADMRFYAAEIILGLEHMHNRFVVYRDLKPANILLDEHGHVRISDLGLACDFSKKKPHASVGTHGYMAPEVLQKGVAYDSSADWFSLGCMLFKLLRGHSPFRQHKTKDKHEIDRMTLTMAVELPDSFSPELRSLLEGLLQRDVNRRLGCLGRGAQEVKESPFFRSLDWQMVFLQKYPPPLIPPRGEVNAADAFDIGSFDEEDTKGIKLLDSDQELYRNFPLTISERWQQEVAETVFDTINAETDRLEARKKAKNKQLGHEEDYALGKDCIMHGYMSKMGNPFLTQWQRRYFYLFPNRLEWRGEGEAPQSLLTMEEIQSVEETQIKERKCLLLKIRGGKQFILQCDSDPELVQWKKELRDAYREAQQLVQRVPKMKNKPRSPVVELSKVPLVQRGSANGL
Test [10] has as its target Beta-2 adrenergic receptor (Homo sapiens) (UniProt P07550). As to the kind of experiment: beta2AR agonists driving receptor internalization, pilot screen, cell-based, FAP fluorogen, flow cytometry, validation set (AID 504459;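 active = percent response above 42, roughly 3 SD of non-fluorescent test compounds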;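 note: agonist-driven loss of surface beta2AR via internalization measured by FAP dye flow cytometry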). To be noted: Am2.2-beta2AR cells, FAP surface receptor flow cytometry; at 10 µM; stronger effect = higher value.
Test [11] concerns the target AP-2 complex subunit beta (Homo sapiens) (UniProt P63010). As to the kind of experiment: inhibitors of arrestin peptide binding to AP2, pilot screen, biochemical, validation set, GST-AP2 beads, flow cytometry (AID 504541;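 active = inhibition above 54%, about 3 SD of non-fluorescent compounds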;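 note: AP2 carries R879A mutation and is captured from E. coli lysate; bead-bound FITC arrestin peptide fluorescence measuring arrestin peptide binding to AP2; 0% = DMSO wells and 100% = excess unlabeled arrestin peptide control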). To be noted: FITC arrestin peptide, at 10 µM, stronger effect = higher value, AP2 beta2 appendage fragment, R879A mutant.
Test [12] can be described thus: yeast V-ATPase proton transport modulators, S. cerevisiae, pHLuorin, HTS validation (AID 504600; in the data active = response above about 15%;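 note: plate controls were DMSO for no effect and reference compound for full effect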). To be noted: S. cerevisiae pHLuorin cytosolic pH, at 10 µM, stronger effect = higher value.
Test [13] deals with anti-desmoglein-3 scFv antibody binding to human DSG3. Description: inhibitors of anti-DSG3 scFv binding to DSG3, pilot screen, biochemical, validation compound set, bead-based, flow cytometry (AID 588368;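 active = binding below the plate cutoff, the plate median minus 3 SD, with a reading above zero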;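 note: signal is the median channel fluorescence of bead-bound GFP antibody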). As to conditions: Protein G beads, DSG3-Fc, scFv-GFP binding, at 10 µM, stronger effect = lower value.
Test [14] in a line: inhibitors of fungal efflux pumps CDR1, CDR2, MDR1, pilot screen, validation compound set, multiplex, phenotypic (AID 588506).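 Note: Nile Red retained in cells so higher fluorescence means more efflux inhibition; 0 = negative control wells and 1 = enniatin B 25 µM full block.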 As to conditions: S. cerevisiae pump-expressing triplex, Nile Red efflux flow cytometry; at 10 µM; stronger effect = higher value; the pumps come from Candida albicans.
Test [15] has as its target ATP-binding cassette sub-family B member 6 (Homo sapiens) (UniProt Q9NP58). As to the kind of experiment: ABCB6 transporter inhibitors, pilot screen, K562-ABCB6 cells, flow cytometry, validation set (AID 588550;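 active = inhibition above the screen-wide mean plus 3 SD, about 51%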;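 note: 0% = DMSO wells and 100% = benzethonium chloride 70 µM positive control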). As to conditions: K562-ABCB6 porphyrin accumulation, 1 h, at 10 µM, stronger effect = higher value.
Test [16] in a line: promoters of myeloid differentiation in arrested cells, primary screen, cell-based, GFP/MAC1 double positive, flow cytometry, validation set (AID 588685;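 active = differentiation response of at least 50%, scaled between solvent and reference control, from cells with both markers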;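 note: compound exposure lasts four days before antibody staining and flow analysis; 0% = DMSO wells and 100% = 5 µM fulvestrant positive control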). As to conditions: ER-HoxA9 marrow cells, stronger effect = higher value, normalized: vehicle 0, fulvestrant 100.

Chain of Beta-2 adrenergic receptor (Homo sapiens) (P07550 whole entry, looked up): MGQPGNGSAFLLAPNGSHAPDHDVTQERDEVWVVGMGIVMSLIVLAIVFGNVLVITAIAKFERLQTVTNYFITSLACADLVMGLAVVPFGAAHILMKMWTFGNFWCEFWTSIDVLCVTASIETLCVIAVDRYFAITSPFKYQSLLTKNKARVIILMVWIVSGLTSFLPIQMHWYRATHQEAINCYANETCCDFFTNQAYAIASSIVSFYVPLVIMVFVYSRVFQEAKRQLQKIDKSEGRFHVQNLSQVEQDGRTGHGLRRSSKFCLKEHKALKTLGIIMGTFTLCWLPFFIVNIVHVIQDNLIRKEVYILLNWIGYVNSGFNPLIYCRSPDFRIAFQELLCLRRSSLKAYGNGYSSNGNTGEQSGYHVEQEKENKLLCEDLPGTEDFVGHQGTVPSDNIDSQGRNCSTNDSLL
Chain of AP-2 complex subunit beta (Homo sapiens) (P63010 whole entry, looked up, the tested form may be a part, one chain of several): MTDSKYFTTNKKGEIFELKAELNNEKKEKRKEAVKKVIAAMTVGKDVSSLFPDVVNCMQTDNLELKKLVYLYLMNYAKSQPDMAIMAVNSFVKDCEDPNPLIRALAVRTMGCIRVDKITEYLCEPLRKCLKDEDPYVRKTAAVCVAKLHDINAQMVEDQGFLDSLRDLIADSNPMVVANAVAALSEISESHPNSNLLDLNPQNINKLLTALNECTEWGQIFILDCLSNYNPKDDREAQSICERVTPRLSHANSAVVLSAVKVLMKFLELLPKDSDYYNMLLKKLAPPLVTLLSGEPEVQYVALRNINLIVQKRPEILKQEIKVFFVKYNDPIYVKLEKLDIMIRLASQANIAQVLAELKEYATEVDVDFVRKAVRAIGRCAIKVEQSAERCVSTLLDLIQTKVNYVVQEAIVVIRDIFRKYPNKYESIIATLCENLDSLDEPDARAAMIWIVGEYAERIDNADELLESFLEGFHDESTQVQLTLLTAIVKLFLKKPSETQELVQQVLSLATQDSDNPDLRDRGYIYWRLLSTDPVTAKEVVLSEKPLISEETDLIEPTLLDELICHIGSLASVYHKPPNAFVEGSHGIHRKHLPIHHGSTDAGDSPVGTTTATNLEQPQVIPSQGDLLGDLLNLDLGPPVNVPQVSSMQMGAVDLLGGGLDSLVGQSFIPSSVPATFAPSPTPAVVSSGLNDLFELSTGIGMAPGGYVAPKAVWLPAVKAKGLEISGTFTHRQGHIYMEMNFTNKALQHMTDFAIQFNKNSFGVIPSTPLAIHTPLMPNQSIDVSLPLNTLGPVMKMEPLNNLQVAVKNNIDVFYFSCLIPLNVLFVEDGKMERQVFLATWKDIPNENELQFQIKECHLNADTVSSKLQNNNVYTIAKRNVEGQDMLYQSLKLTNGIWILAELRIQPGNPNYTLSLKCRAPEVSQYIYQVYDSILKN
Chain of Integrin beta-1 (Homo sapiens) + Integrin alpha-4 (Homo sapiens) (P05556 whole entry, looked up): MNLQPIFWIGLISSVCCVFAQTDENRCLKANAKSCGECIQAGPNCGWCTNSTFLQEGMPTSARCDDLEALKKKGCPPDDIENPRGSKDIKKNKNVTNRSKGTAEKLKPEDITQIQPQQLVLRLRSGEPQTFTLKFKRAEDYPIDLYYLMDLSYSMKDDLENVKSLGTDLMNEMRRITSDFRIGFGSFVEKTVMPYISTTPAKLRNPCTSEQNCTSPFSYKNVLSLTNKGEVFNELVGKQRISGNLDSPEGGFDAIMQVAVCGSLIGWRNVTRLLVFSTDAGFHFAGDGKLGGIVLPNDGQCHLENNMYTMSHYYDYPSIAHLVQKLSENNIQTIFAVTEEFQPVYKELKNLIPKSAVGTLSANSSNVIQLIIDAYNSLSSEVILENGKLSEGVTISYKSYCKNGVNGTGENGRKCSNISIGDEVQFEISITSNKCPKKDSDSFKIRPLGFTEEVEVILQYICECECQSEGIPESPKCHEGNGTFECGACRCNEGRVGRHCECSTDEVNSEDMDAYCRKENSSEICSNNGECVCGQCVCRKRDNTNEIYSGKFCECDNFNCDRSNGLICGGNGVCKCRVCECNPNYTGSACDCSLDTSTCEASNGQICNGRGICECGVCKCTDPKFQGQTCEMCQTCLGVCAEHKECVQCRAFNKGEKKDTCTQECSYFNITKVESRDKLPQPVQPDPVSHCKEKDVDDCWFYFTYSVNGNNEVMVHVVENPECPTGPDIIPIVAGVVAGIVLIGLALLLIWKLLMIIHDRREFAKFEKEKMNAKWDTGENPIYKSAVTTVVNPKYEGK
Chain of Integrin beta-1 (Homo sapiens) + Integrin alpha-4 (Homo sapiens) (P13612 whole entry, looked up): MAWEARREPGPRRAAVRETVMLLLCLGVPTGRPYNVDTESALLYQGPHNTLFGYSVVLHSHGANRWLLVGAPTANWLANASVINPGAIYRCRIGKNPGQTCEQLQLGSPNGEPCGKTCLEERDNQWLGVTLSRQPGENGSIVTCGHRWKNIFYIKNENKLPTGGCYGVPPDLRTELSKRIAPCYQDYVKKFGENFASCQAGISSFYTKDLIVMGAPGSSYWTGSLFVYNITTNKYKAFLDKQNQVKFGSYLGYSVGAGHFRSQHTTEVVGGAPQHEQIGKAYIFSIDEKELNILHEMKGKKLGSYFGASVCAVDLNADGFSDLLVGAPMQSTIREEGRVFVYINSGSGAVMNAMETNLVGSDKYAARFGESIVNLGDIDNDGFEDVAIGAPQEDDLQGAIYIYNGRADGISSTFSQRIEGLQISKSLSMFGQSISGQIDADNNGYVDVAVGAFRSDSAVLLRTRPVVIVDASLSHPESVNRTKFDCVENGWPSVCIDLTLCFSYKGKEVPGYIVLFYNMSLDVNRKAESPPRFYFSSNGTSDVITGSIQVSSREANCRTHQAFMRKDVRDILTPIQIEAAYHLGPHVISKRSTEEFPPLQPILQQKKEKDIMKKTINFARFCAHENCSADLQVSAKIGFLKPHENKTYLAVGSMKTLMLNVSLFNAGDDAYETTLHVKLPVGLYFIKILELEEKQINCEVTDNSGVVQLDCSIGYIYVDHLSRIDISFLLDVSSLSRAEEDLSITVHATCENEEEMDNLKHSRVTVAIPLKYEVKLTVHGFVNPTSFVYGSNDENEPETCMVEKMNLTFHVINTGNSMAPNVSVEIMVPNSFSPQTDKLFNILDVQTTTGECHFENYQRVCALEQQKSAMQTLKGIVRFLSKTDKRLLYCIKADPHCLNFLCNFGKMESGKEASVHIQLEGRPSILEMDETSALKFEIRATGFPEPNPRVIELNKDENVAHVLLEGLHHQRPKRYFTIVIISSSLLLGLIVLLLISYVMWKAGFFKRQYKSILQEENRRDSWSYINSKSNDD
Chain of ATP-binding cassette sub-family B member 6 (Homo sapiens) (Q9NP58 whole entry, looked up): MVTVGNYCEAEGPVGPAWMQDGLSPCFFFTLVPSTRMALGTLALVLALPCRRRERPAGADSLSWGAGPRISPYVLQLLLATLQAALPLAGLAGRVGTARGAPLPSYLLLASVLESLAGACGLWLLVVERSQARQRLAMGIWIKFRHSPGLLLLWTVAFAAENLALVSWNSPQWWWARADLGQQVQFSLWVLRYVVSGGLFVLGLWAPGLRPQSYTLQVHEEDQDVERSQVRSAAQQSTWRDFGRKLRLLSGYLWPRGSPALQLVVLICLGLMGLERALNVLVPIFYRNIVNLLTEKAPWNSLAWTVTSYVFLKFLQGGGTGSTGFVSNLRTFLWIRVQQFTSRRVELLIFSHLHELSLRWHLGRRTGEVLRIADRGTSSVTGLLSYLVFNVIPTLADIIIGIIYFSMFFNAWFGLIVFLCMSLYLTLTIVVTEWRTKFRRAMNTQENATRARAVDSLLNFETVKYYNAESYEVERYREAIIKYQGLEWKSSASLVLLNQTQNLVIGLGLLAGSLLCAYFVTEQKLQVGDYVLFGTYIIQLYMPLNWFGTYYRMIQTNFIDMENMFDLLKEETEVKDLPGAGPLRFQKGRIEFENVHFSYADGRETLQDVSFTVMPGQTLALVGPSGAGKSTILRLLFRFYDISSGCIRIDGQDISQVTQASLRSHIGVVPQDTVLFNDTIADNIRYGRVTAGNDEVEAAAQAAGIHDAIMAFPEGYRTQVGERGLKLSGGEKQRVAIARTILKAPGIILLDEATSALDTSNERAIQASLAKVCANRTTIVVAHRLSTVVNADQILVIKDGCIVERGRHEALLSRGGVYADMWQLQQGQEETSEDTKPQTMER

Usually inhibition stands for the change of the read-out against control, counted positive when it falls. In the case of `CC[C@]1(O)CC2CN(CCc3c([nH]c4ccccc34)[C@@](C(=O)OC)(c3cc4c(cc3OC)N(C=O)[C@H]3[C@@](O)(C(=O)OC)[C@H](OC(C)=O)[C@]5(CC)C=CCN6CC[C@]43[C@@H]65)C2)C1` (stereo not given in full), the percent of DMSO control GFP in test [1] was 103% (inactive). Also, the results for the GFP response vs DMSO in [2] and in test [4] were 98.5% (inactive) and 94% (inactive), respectively. The percent response of DMSO control in [3] is 101% (inactive). The GFP response, % of DMSO in test [5] is 98.5% (inactive). Moreover, the double positive events in test [6] is 61.8%. In addition, the vesicle binding response in test [6] was 204% (inactive). The inhibition was 48.7% (inactive) in [7], -4.62% (inactive) in test [11] and 112% (active) in test [15]. The superoxide response (% of plate) in [8] is 93% (inactive). For the same compound, the aptamer binding inhibition in test [9] was 3% (inactive). Moreover, the response in test [10] was 23.4% (inactive); in test [12], 6.03% (inactive). Besides, the binding (% of control) in test [13] is 97.2% (inactive). For the same compound, in test [14], the efflux inhibition (fraction of control) is 0.12 (inactive). For the same compound, the differentiation response in [16] was 4% (inactive).

Consider `CC(=O)C1=C(O)C(=O)N(Cc2cccnc2)C1c1ccc(C(C)C)cc1` (stereo not given), for which, in test [1], the percent of DMSO control GFP is 97.5% (inactive). The GFP response vs DMSO is 109% (inactive) in [2] and 113% (inactive) in [4]. Further, the percent response of DMSO control in test [3] was 100% (inactive). In addition, the GFP response, % of DMSO in test [5] is 104% (inactive). In [6], this compound gave a double positive events of 59.9%. Besides, in test [6], the vesicle binding response is 152% (inactive). Moreover, the inhibition in test [7] is -6.23% (inactive); in [11], 5.98% (inactive); in test [15], 1% (inactive). In test [8], the superoxide response (% of plate) was 84.1% (inactive). Further, the aptamer binding inhibition in test [9] was -1% (inactive). Further, the response in test [10] was -27.3% (inactive); in test [12], 2.79% (inactive). For the same compound, the binding (% of control) in test [13] is 102% (inactive). Moreover, the efflux inhibition (fraction of control) in test [14] is 0.08 (inactive). Moreover, the differentiation response in test [16] was -5.97% (inactive).

As for `CC1(C)Cc2nc3sc4c(=O)n(CC(N)=O)cnc4c3cc2CO1`, the percent of DMSO control GFP in test [1] is 90.9% (inactive). Also, the results for the GFP response vs DMSO in test [2] and in test [4] were 134% (inactive) and 73.2% (inactive), respectively. In test [3], the percent response of DMSO control is 115% (inactive). The GFP response, % of DMSO in test [5] is 82.2% (inactive). Besides, in test [6], the double positive events was found to be 67.5%. Further, the vesicle binding response in [6] is 159% (inactive). Further, the inhibition in [7] is 3.55% (inactive); in test [11], 12.8% (inactive); in [15], 14% (inactive). In addition, in [8], the superoxide response (% of plate) was 102% (inactive). In test [9], the aptamer binding inhibition was 10% (inactive). In addition, the results for the response in test [10] and in test [12] were -4.57% (inactive) and -2.49% (inactive), respectively. In [13], the binding (% of control) was 97% (inactive). Also, the efflux inhibition (fraction of control) in test [14] was 0.41 (inactive). In addition, the differentiation response in test [16] was -9.01% (inactive).

`CCOC(=O)c1oc2cc(O)cc(C)c2c(=O)c1-c1cscn1`: the percent of DMSO control GFP in test [1] was 100% (inactive). The GFP response vs DMSO in test [2] is 105% (inactive); in [4], 119% (inactive). In addition, the percent response of DMSO control in test [3] is 91% (inactive). The GFP response, % of DMSO in test [5] is 102% (inactive). This compound registered a double positive events in test [6] of 58.7%. The vesicle binding response in test [6] was 182% (inactive). Also, the inhibition was 3.67% (inactive) in test [7], 24.6% (inactive) in test [11] and 3% (inactive) in test [15]. Further, in test [8], the superoxide response (% of plate) is 101% (inactive). Further, the aptamer binding inhibition in test [9] was 4% (inactive). The response in test [10] was -3.97% (inactive); in test [12], -5.59% (inactive). Also, the binding (% of control) in [13] was 101% (inactive). For the same compound, in test [14], the efflux inhibition (fraction of control) is -0.06 (inactive). For the same compound, the differentiation response in test [16] was 5.6% (inactive).

On to `CC(C)OC(=O)CC12CN3CN(C1)CC(CC(=O)OC(C)C)(C3)C2=O`, for which, in test [1], the percent of DMSO control GFP was 99.5% (inactive). In addition, the GFP response vs DMSO is 115% (inactive) in test [2] and 119% (inactive) in test [4]. Moreover, the percent response of DMSO control in test [3] is 90.1% (inactive). In addition, in test [5], the GFP response, % of DMSO was 105% (inactive). The compound further registered a double positive events in [6] of 60.5%. In addition, in [6], the vesicle binding response was 179% (inactive). Further, the inhibition in [7] is -0.43% (inactive); in test [11] it was 11.2% (inactive); in [15], 11% (inactive). Moreover, in [8], the superoxide response (% of plate) was 92.3% (inactive). For the same compound, in test [9], the aptamer binding inhibition was 1% (inactive). The response in test [10] was -2.44% (inactive); in test [12], -2% (inactive). Moreover, the binding (% of control) in [13] was 103% (inactive). Further, the efflux inhibition (fraction of control) in [14] is 0.12 (inactive). In addition, in test [16], the differentiation response is 39.2% (inactive).
